Calls of active or inactive are those of the source. The calls were made as follows: active = hit-call score of the fitted dose curve at least 0.9, where 1 is the maximum; inactive = score below 0.9.
Key:
Details in all cases: mRNA level, 48 h; actives raise or lower the signal
[1] = read-out: Cyclin Dependent Kinase Inhibitor 1A (CDKN1A), CDKN1A (gene 1026); assay: LTEA_HepaRG_CDKN1A: Life Technologies and Expression Analysis (LTEA) Assay for Cyclin Dependent Kinase Inhibitor 1A (CDKN1A) using HepaRG (AID 2283450)
How it was run: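 Gain or loss of CDKN1A transcript is scored by bidirectional fitting against 0.5% DMSO vehicle. Human HepaRG cultures receive chemicals for 48 h across an 8-point series peaking at 100 uM; expression comes from qRT-PCR.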

[2] = read-out: Cyclin D1 (CCND1), CCND1 (gene 595); assay: LTEA_HepaRG_CCND1: Life Technologies and Expression Analysis (LTEA) Assay for Cyclin D1 (CCND1) using HepaRG (AID 2283451)
How it was run: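 Expression change is measured by qRT-PCR in HepaRG cells after 48 h treatment across eight concentrations topping at 100 uM, with duplicate wells and DMSO (0.5%) serving as baseline for bidirectional fitting.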

[3] = read-out: catalase (CAT), CAT (gene 847); assay: LTEA_HepaRG_CAT: Life Technologies and Expression Analysis (LTEA) Assay for catalase (CAT) using HepaRG (AID 2283452);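 as to AC50: TaqMan qRT-PCR signal normalized to ACTB GAPDH and POLR2A housekeeping genes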
How it was run: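 HepaRG cells in serum-free induction medium, 0.5% DMSO vehicle, exposed 48 h in duplicate over 8 half-log concentrations from 100 uM. CAT mRNA measured by qRT-PCR, normalized to ACTB, GAPDH, POLR2A; bidirectional fit versus DMSO.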

[4] = read-out: flavin-containing dimethylaniline monooxygenases 3 (FMO3), FMO3 (gene 2328); assay: LTEA_HepaRG_FMO3: Life Technologies and Expression Analysis (LTEA) Assay for flavin-containing dimethylaniline monooxygenases 3 (FMO3) using HepaRG (AID 2283453)
How it was run: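 Differentiated HepaRG cells in serum-free induction medium, exposed 48 h in duplicate to 8 half-log concentrations up to 100 uM in 0.5% DMSO. FMO3 mRNA by qRT-PCR, normalized to ACTB, GAPDH, POLR2A; bidirectional fit vs DMSO.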

[5] = read-out: Cytochrome P450 (CYP1A1), CYP1A1 (gene 1543); assay: LTEA_HepaRG_CYP1A1: Life Technologies and Expression Analysis (LTEA) Assay for Cytochrome P450 (CYP1A1) using HepaRG (AID 2283454)
How it was run: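 Using HepaRG cultures with 0.5% DMSO as vehicle, eight-concentration exposures (max 100 uM) lasted 48 h. Transcript levels were measured by TaqMan qRT-PCR and normalized to ACTB, GAPDH and POLR2A.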

[6] = read-out: CFLAR gene, CFLAR (gene 8837); assay: LTEA_HepaRG_CFLAR: Life Technologies and Expression Analysis (LTEA) Assay for CFLAR gene using HepaRG (AID 2283455)
How it was run: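 Differentiated HepaRG cells in serum-free induction medium were exposed 48 h in duplicate to eight half-log concentrations up to 100 uM in 0.5% DMSO; mRNA measured by TaqMan qRT-PCR, normalized to ACTB, GAPDH, POLR2A; bidirectional fitting versus DMSO.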

[7] = read-out: Forkhead box O1 (FOXO1), FOXO1 (gene 2308); assay: LTEA_HepaRG_FOXO1: Life Technologies and Expression Analysis (LTEA) Assay for Forkhead box O1 (FOXO1) using HepaRG (AID 2283456)
How it was run: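 Differentiated HepaRG cells, in serum-free induction medium with 0.5% DMSO, exposed 48 h in duplicate to 8-point half-log series from 100 uM. FOXO1 mRNA measured by TaqMan qRT-PCR, normalized to ACTB, GAPDH, POLR2A; bidirectional fit versus DMSO.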

[8] = read-out: growth arrest and DNA damage 45 (GADD45A), GADD45A (gene 1647); assay: LTEA_HepaRG_GADD45A: Life Technologies and Expression Analysis (LTEA) Assay for growth arrest and DNA damage 45 (GADD45A) using HepaRG (AID 2283458)
How it was run: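 Differentiated HepaRG cells exposed 48 h in serum-free induction medium to 8 concentrations, top 100 uM in half-log steps, 0.5% DMSO. GADD45A mRNA quantified by qRT-PCR, normalized to ACTB, GAPDH and POLR2A; bidirectional fit versus DMSO.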

[9] = read-out: Forkhead box O3 (FOXO3), FOXO3 (gene 2309); assay: LTEA_HepaRG_FOXO3: Life Technologies and Expression Analysis (LTEA) Assay for Forkhead box O3 (FOXO3) using HepaRG (AID 2283459)
How it was run: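 Differentiated human HepaRG cells, 48 h post-plating, exposed in duplicate for 48 h in serum-free induction medium; 8-point half-log series from 100 uM in 0.5% DMSO. FOXO3 mRNA by TaqMan qRT-PCR, normalized to ACTB/GAPDH/POLR2A; bidirectional fit versus DMSO.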

[10] = read-out: ABC Transporter (ABCB1), ABCB1 (gene 5243); assay: LTEA_HepaRG_ABCB1: Life Technologies and Expression Analysis (LTEA) Assay for ABC Transporter (ABCB1) using HepaRG (AID 2283460)
How it was run: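 HepaRG cells exposed in duplicate for 48 h in serum-free induction medium to eight half-log concentrations up to 100 uM in 0.5% DMSO. ABCB1 mRNA quantified by qRT-PCR, normalised to ACTB, GAPDH and POLR2A; fitted bidirectionally versus DMSO.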

[11] = read-out: growth arrest and DNA damage 45 (GADD45B), GADD45B (gene 4616); assay: LTEA_HepaRG_GADD45B: Life Technologies and Expression Analysis (LTEA) Assay for growth arrest and DNA damage 45 (GADD45B) using HepaRG (AID 2283461)
How it was run: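 Human HepaRG monolayers receive chemicals for 48 h at eight half-log concentrations, highest 100 uM, in 0.5% DMSO. Expression is measured by TaqMan qRT-PCR and normalized to ACTB, GAPDH and POLR2A.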

[12] = read-out: ABC Transporter (ABCC3), ABCC3 (gene 8714); assay: LTEA_HepaRG_ABCC3: Life Technologies and Expression Analysis (LTEA) Assay for ABC Transporter (ABCC3) using HepaRG (AID 2283462)
How it was run: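 Transcriptional change of ABCC3 in HepaRG after 48 h treatment, determined by qRT-PCR normalized to endogenous controls. Concentrations spanned eight half-log steps to 100 uM in 0.5% DMSO.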

[13] = read-out: ABC Transporter (ABCB11), ABCB11 (gene 8647); assay: LTEA_HepaRG_ABCB11: Life Technologies and Expression Analysis (LTEA) Assay for ABC Transporter (ABCB11) using HepaRG (AID 2283463)
How it was run: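 Differentiated human HepaRG cells in serum-free induction medium, dosed in duplicate for 48 h. Eight-point half-log series from 100 uM in 0.5% DMSO; ABCB11 mRNA by qRT-PCR, normalized to ACTB, GAPDH, POLR2A, fitted bidirectionally versus DMSO.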

[14] = read-out: ABC Transporter (ABCC2), ABCC2 (gene 1244); assay: LTEA_HepaRG_ABCC2: Life Technologies and Expression Analysis (LTEA) Assay for ABC Transporter (ABCC2) using HepaRG (AID 2283464)
How it was run: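 After plating and 48 h culture, HepaRG medium is replaced with serum-free induction medium and chemicals are added (8 concentrations, max 100 uM, 0.5% DMSO) for 48 h. Total RNA then undergoes qRT-PCR for ABCC2 with housekeeping normalization.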

[15] = read-out: Broad substrate specificity ATP-binding cassette transporter ABCG2 (Homo sapiens) (UniProt Q9UNQ0); assay: LTEA_HepaRG_ABCG2: Life Technologies and Expression Analysis (LTEA) Assay for ABC Transporter (ABCG2) using HepaRG (AID 2283465)
How it was run: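 Differentiated HepaRG cells were exposed for 48 h in serum-free induction medium to 8 half-log concentrations, top 100 uM, in 0.5% DMSO. ABCG2 mRNA was measured by qRT-PCR, normalized to ACTB, GAPDH and POLR2A, with bidirectional fitting versus DMSO.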

[16] = read-out: Peroxisomal acyl-coenzyme A oxidase 1 (ACOX1) gene, ACOX1 (gene 51); assay: LTEA_HepaRG_ACOX1: Life Technologies and Expression Analysis (LTEA) Assay for Peroxisomal acyl-coenzyme A oxidase 1 (ACOX1) gene using HepaRG (AID 2283467)
How it was run: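 HepaRG cells, plated 48 h then switched to serum-free induction medium, were exposed in duplicate for 48 h to 8-point half-log concentrations up to 100 uM in 0.5% DMSO. ACOX1 mRNA was measured by qRT-PCR, normalized to ACTB/GAPDH/POLR2A, and fitted bidirectionally versus DMSO.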

[17] = read-out: Cyclin D2 (CCND2), CCND2 (gene 894); assay: LTEA_HepaRG_CCND2: Life Technologies and Expression Analysis (LTEA) Assay for Cyclin D2 (CCND2) using HepaRG (AID 2283449);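 also: CCND2 transcript measured by TaqMan qRT-PCR and normalised to three housekeeping genes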
How it was run: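 Chemicals in 0.5% DMSO, eight half-log concentrations from 100 uM top, were applied in duplicate for 48 h to human HepaRG cells in serum-free induction medium. CCND2 mRNA by TaqMan qRT-PCR, normalised to ACTB/GAPDH/POLR2A; bidirectional fit versus DMSO.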

[18] = read-out: ATP-citrate lyase (ACLY), ACLY (gene 47); assay: LTEA_HepaRG_ACLY: Life Technologies and Expression Analysis (LTEA) Assay for ATP-citrate lyase (ACLY) using HepaRG (AID 2283466)
How it was run: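 Differentiated HepaRG cells exposed 48 h in serum-free induction medium to eight half-log concentrations up to 100 uM in 0.5% DMSO, duplicates. Transcript measured by Fluidigm TaqMan qRT-PCR, normalized to ACTB, GAPDH, POLR2A; bidirectional fit versus DMSO.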

Measured: AC50

Sequence of Broad substrate specificity ATP-binding cassette transporter ABCG2 (Homo sapiens) (Q9UNQ0 whole entry, looked up): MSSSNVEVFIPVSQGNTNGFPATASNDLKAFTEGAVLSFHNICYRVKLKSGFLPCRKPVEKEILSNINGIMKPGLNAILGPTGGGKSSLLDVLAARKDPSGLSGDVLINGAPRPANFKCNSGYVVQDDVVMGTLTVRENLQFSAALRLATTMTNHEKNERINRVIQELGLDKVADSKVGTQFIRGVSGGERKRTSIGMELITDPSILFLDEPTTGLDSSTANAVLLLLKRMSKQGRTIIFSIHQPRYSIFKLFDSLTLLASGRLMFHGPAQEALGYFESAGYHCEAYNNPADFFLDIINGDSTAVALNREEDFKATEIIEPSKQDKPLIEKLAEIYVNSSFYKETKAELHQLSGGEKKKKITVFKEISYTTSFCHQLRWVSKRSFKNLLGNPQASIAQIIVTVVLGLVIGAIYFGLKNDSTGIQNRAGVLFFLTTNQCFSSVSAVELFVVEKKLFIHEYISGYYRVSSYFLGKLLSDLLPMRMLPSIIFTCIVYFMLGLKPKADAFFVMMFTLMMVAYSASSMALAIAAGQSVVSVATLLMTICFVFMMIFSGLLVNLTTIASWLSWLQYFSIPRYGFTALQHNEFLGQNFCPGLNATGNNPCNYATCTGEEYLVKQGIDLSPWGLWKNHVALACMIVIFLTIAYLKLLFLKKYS

CCOc1nc(F)cc2nc(S(=O)(=O)Nc3c(Cl)cccc3Cl)nn12
active: [13] 41.7 µM | [14] 7.91 µM
inactive: [1] | [2] | [3] | [4] | [5] | [6] | [7] | [8] | [9] | [10] | [11] | [12] | [15] | [16]

O=c1n(Cl)c(=O)n(Cl)c(=O)n1Cl
inactive: [17] | [1] | [2] | [3] | [4] | [7] | [8] | [9] | [10] | [11] | [12] | [13] | [14] | [15] | [18] | [16]
active: [5] 60.2 µM

O=C(O)c1c(Cl)ccc2cc(Cl)cnc12
inactive: [17] | [1] | [2] | [3] | [4] | [5] | [6] | [7] | [9] | [10] | [11] | [12] | [13] | [14] | [15] | [16]
active: [8] 0.00381 µM

COc1cc(OC)nc(NC(=O)NS(=O)(=O)c2ncccc2OCC(F)(F)F)n1
inactive: [1] | [2] | [3] | [4] | [6] | [7] | [9] | [11] | [12] | [13] | [14] | [15] | [18] | [16]
active: [5] 21 µM | [8] 50 µM | [10] 31.3 µM

COP(=O)(OC)O/C(C)=C/C(=O)N(C)C
inactive: [17] | [1] | [2] | [3] | [4] | [5] | [6] | [7] | [8] | [9] | [10] | [11] | [12] | [14] | [15] | [18] | [16]
active: [13] 11 µM

CC1(C)CON(Cc2ccccc2Cl)C1=O
active: [5] 50 µM | [10] 9.19 µM | [14] 18.4 µM
inactive: [17] | [1] | [2] | [3] | [4] | [7] | [8] | [9] | [11] | [12] | [13] | [15] | [16]

CC(C)N1C(=O)N(c2ccccc2)CSC1=NC(C)(C)C
inactive: [17] | [2] | [5] | [7] | [9] | [11] | [12] | [14] | [16]
active: [1] 85.2 µM | [3] 75.4 µM | [4] 91.2 µM | [8] 81.2 µM | [10] 17.7 µM | [13] 94.4 µM | [15] 50 µM

CCOP(=S)(OCC)Oc1nc(Cl)n(C(C)C)n1
active: [4] 24.7 µM | [5] 9.25 µM | [12] 50 µM | [13] 1.64 µM | [18] 33.5 µM | [16] 9.48 µM
inactive: [1] | [2] | [3] | [6] | [7] | [8] | [9] | [10] | [11] | [14] | [15]
